Records with an inconclusive call do not appear. The source made the active and inactive calls.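 Rule for the calls, unless noted: active = viability at or below 30% in both replicate assays; inconclusive = viability at or below 30% in just one of the two assays; inactive = the rest.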
How the values were obtained:
[1] = reduced viability of SK-BR-3 breast cancer cells – cell-based, 24 h, human, pilot screen (AID 572;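 active = viability at or below 10% of carrier control in both of two separate runs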;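 note: compound exposure lasted between 18 and 24 h rather than exactly 24 h; 100% = carrier-treated control wells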); conditions: SK-BR-3 viability, CellTiter-Glo luminescence, at 10 µM, stronger effect = lower value
[2] = HUVEC growth inhibition – cell-based, human, primary screen (AID 575); conditions: HUVEC proliferation, CellTiter-Glo luminescence, 72 h; at 10 µM; stronger effect = lower value;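 note: 100% = median of untreated cell wells with 0.1% DMSO on each plate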
[3] = H69AR cell proliferation blockers – human, duplicate replicates, primary screen (AID 580;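 active = viability at or under a set limit in both replicates, limit being median viability minus 3 SD, cut at about 48% in these data, passing the limit was not always enough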;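 note: 100% = mean luminescence of untreated wells and 0% = no signal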); conditions: H69AR lung tumor cells viability, ATP luminescence, 72 h; at 10 µM; stronger effect = lower value
[4] = MRP1 drug-resistance reversers in H69AR cells – cell-based, doxorubicin co-treatment, pilot screen (AID 601;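 active = viability loss from added drug above about 55%, and viability with drug at most 40%, in both replicates, limit read from the data, passing the limit was not always enough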); conditions: CellTiter-Glo, 72 h, at 10 µM; for differential viability (reversal): stronger effect = higher value
[5] = yeast transport mutant growth inhibition pilot in 384-well plates, post-Golgi transport modulator project (AID 636; in the data active = inhibition above about 31%); conditions: absorbance 615 nm, about 18 h, stronger effect = higher value
[6] = growth suppression of yeast trafficking mutant, preliminary HTS, modulators of trafficking downstream of Golgi apparatus project, 1536-format plate, OD 615 nm (AID 637; in the data active = inhibition above about 30%); conditions: yeast transport mutant growth, absorbance 615 nm, 18 h; stronger effect = higher value
[7] = S. cerevisiae growth inhibition in permissive medium (OD615), pilot counter-assay for S. cerevisiae lifespan shortening project, permissive growth control (AID 705;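 active = growth inhibition above 25% in both replicates, a cutoff set 3 SD above the mean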); conditions: OD615, 24 h, at 10 µM, stronger effect = higher value
[8] = S. cerevisiae growth inhibition in restrictive medium, OD615, pilot screen, restrictive growth control, yeast lifespan reduction project (AID 706;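 active = growth inhibition above a set limit, 3 SD over mean compound inhibition, in both replicates, cut at about 43% in these data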;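 note: modified DeaD lifespan yeast strain shifted to restrictive glucose medium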); conditions: OD615, 48 h, at 10 µM, stronger effect = higher value
[9] = doxorubicin toxicity protection in MRP-1 cells – H69AR cells, CellTiter-Glo, duplicate, MRP-1 activator project, pilot screen (AID 807;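 active = viability increase at or above a cutoff of the median across tested compounds plus 3 SD, cut at about 8.5% in these data, passing the limit was not always enough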;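 note: compound pretreatment 18-22 h then 72 h combined with doxorubicin; 0% = doxorubicin alone and 100% = vehicle without doxorubicin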); conditions: H69AR viability with doxorubicin, CellTiter-Glo luminescence; at 10 µM; stronger effect = higher value
[10] = viability of HCT116 without oncogenic beta-catenin – human colon tumor cells, pilot screen (AID 823;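 active = cell viability at or below a set limit in both duplicate runs, the limit being the all-compound median minus 4 SD, cut at about 23% in these data, passing the limit was not always enough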;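 note: 0% = wells killed by 20 µM Hyamine and 100% = untreated DMSO cell wells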); conditions: HCT116 beta-catenin knockout viability, CellTiter-Glo, 60 h; at 10 µM; stronger effect = lower value
[11] = viability of PTEN-null HCT116 cells – cell-based, HCT116 clonal line, CellTiter-Glo, pilot screen (AID 824;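 active = viability at or below 27.92% in each of two runs, the all-compound median minus 4 SD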;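 note: 0% = 20 µM Hyamine control and 100% = vehicle cell control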); conditions: HCT116 PTEN-deleted viability, 60 h, at 10 µM, stronger effect = lower value
[12] = RAM pathway blockade in budding yeast – dse1pr::URA3 reporter, 5-FOA selection, pilot screen (AID 869;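 active = inhibition over a set limit, the all-compound mean plus 3 SD, in both replicate runs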;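 note: 0% = DMSO wells with no growth and 100% = 10 µM 1-NA-PP1 with full growth; RAM network block rescues cells from 5-FOA so hits raise OD615 growth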); conditions: S. cerevisiae dse1pr::URA3 5-FOA growth, OD615, 2 d; at 10 µM; stronger effect = higher value; strain carries analog-sensitive mutant Cbk1 kinase
[13] = H69AR cells + 2 uM doxorubicin, measured here: viability with 2 uM doxorubicin, stronger effect = lower value
[14] = H69AR cells, compound alone cytotoxicity

Cc1ccc(-c2ccc(=O)n(CC(=O)NCCCN3CCCCC3C)n2)cc1 (stereo unspecified)
viability [1]: 97% (inactive) | viability [2]: 99% (inactive) | viability [3]: 91.9% (inactive) | differential viability (reversal) ([4]; H69AR cells + 2 uM doxorubicin): -3.54% (inactive) | viability [4, 13]: 95.4% | viability [4, 14]: 91.9% | inhibition [5]: -0.39% (inactive) | inhibition [6]: -6.56% (inactive)

O=C(NCCCN1CCCC1=O)c1cccnc1
viability [1]: 135% (inactive) | viability [2]: 113% (inactive) | viability [3]: 89.2% (inactive) | differential viability (reversal) ([4]; H69AR cells + 2 uM doxorubicin): 0.48% (inactive) | viability [4, 13]: 88.7% | viability [4, 14]: 89.2% | inhibition [5]: -4.25% (inactive) | inhibition [6]: 3.09% (inactive)

CC(OC(=O)CNC(=O)C12CC3CC(CC(C3)C1)C2)C(=O)Nc1ccc(N2CCOCC2)cc1 (stereo unspecified)
viability [1]: 121% (inactive) | viability [2]: 101% (inactive) | viability [3]: 97.2% (inactive) | differential viability (reversal) ([4]; H69AR cells + 2 uM doxorubicin): 2.31% (inactive) | viability [4, 13]: 94.8% | viability [4, 14]: 97.2% | inhibition [5]: -0.68% (inactive) | inhibition [6]: -2.55% (inactive)

O=C1NC(=O)C(CC(=O)N(c2ccccc2)C2(C(=O)NC3CCCC3)CCCCC2)N1 (stereo unspecified)
viability [1]: 99% (inactive) | viability [2]: 100% (inactive) | viability [3]: 97.2% (inactive) | differential viability (reversal) ([4]; H69AR cells + 2 uM doxorubicin): 8.26% (inactive) | viability [4, 13]: 88.9% | viability [4, 14]: 97.2% | inhibition [5]: -8.36% (inactive) | inhibition [6]: 4.36% (inactive)

CCOC(=O)c1cc(CC)sc1NC(=O)COC
viability [1]: 104% (inactive) | viability [2]: 89.4% (inactive) | viability [3]: 88.8% (inactive) | differential viability (reversal) ([4]; H69AR cells + 2 uM doxorubicin): 2.66% (inactive) | viability [4, 13]: 86.2% | viability [4, 14]: 88.8% | inhibition [5]: -7.07% (inactive) | inhibition [6]: 0.18% (inactive)

Cc1nnc(SCC(=O)NCc2ccc3c(c2)OCO3)s1
viability [1]: 87% (inactive) | viability [2]: 103% (inactive) | viability [3]: 101% (inactive) | differential viability (reversal) ([4]; H69AR cells + 2 uM doxorubicin): -12.3% (inactive) | viability [4, 13]: 113% | viability [4, 14]: 101% | inhibition [5]: -2.33% (inactive) | inhibition [6]: 5.82% (inactive)

O=C1NC(c2cccnc2)C(C(=O)c2cccs2)C(O)(C(F)(F)F)N1 (stereo unspecified)
viability [1]: 116% (inactive) | viability [2]: 113% (inactive) | viability [3]: 103% (inactive) | differential viability (reversal) ([4]; H69AR cells + 2 uM doxorubicin): 4.9% (inactive) | viability [4, 13]: 97.7% | viability [4, 14]: 103% | inhibition [5]: -0.27% (inactive) | inhibition [6]: -0.18% (inactive)

Cc1cc(-c2ccccc2)nnc1NCCN1CCOCC1
viability [1]: 98% (inactive) | viability [2]: 85.7% (inactive) | viability [3]: 89.7% (inactive) | differential viability (reversal) ([4]; H69AR cells + 2 uM doxorubicin): -2.49% (inactive) | viability [4, 13]: 92.1% | viability [4, 14]: 89.7% | inhibition [5]: 1.69% (inactive) | inhibition [6]: -3.17% (inactive)

CCCNC(=O)NS(=O)(=O)c1ccc(Cl)cc1
viability [1]: 124% (inactive) | viability [2]: 85% (inactive) | viability [3]: 97.5% (inactive) | differential viability (reversal) ([4]; H69AR cells + 2 uM doxorubicin): 10.4% (inactive) | viability [4, 13]: 87.1% | viability [4, 14]: 97.5% | inhibition [5]: -1.17% (inactive) | inhibition [6]: 0.83% (inactive)

CCOC(=O)c1ccccc1NC1c2ccccc2C(=O)N1C1CCN(C(=O)OCC)CC1 (stereo unspecified)
viability [1]: 126% (inactive) | viability [2]: 76.2% (inactive) | viability [3]: 80.5% (inactive) | differential viability (reversal) ([4]; H69AR cells + 2 uM doxorubicin): 37.6% (inactive) | viability [4, 13]: 42.9% | viability [4, 14]: 80.5% | inhibition [5]: -4.13% (inactive) | inhibition [6]: -3.17% (inactive) | growth inhibition [7]: 3.84% (inactive) | growth inhibition [8]: 4.88% (inactive) | viability increase [9]: -7.16% (inactive) | viability [10]: 50.3% (inactive) | viability [11]: 46.2% (inactive) | inhibition [12]: 1.9% (inactive)

Cc1cc(CN2CCN(CCC#N)CC2)c(O)c(C2(C)CCCCC2)c1
viability [1]: 106% (inactive) | viability [2]: 54.2% (inactive) | differential viability (reversal) ([4]; H69AR cells + 2 uM doxorubicin): -12.2% (inactive) | viability [4, 13]: 77.1% | viability [4, 14]: 64.9% | inhibition [5]: 1.1% (inactive) | inhibition [6]: 39.4% (active)

Cc1nnc(SCCn2c(Br)nc3c2c(=O)n(C)c(=O)n3C)s1
viability [1]: 95% (inactive) | viability [2]: 106% (inactive) | viability [3]: 98.2% (inactive) | differential viability (reversal) ([4]; H69AR cells + 2 uM doxorubicin): 0.705% (inactive) | viability [4, 13]: 97.5% | viability [4, 14]: 98.2% | inhibition [5]: -1.76% (inactive) | inhibition [6]: -5.09% (inactive)

Cc1cc(=O)n2nc(N3CCCC(C(=O)N4CCc5ccccc54)C3)sc2n1 (stereo unspecified)
viability [1]: 82% (inactive) | viability [2]: 87.1% (inactive) | viability [3]: 85.8% (inactive) | differential viability (reversal) ([4]; H69AR cells + 2 uM doxorubicin): -2.83% (inactive) | viability [4, 13]: 88.7% | viability [4, 14]: 85.8% | inhibition [5]: -6.76% (inactive) | inhibition [6]: 1.64% (inactive)

COc1ccc(C)cc1-n1c(N)c(C#N)c(C#N)c1-c1ccc(OC)c(OC)c1OC
viability [1]: 97% (inactive) | viability [2]: 68.7% (inactive) | viability [3]: 72.9% (inactive) | inhibition [5]: -3.51% (inactive) | inhibition [6]: -1.31% (inactive)

COc1ccccc1Nc1nc(N)nc(-c2cc3ccccc3o2)n1
viability [1]: 91% (inactive) | viability [2]: 78.4% (inactive) | differential viability (reversal) ([4]; H69AR cells + 2 uM doxorubicin): -26.4% (inactive) | viability [4, 13]: 75.7% | viability [4, 14]: 49.3% | inhibition [5]: -2.97% (inactive) | inhibition [6]: -4.55% (inactive)

CN1CCN(CCCN2c3ccccc3Sc3ccc(Cl)cc32)CC1
viability [1]: 25% | viability [2]: 3.48% (active) | differential viability (reversal) ([4]; H69AR cells + 2 uM doxorubicin): -15.4% (inactive) | viability [4, 13]: 58.6% | viability [4, 14]: 43.1%

COC(=O)Nc1nc2ccc(C(=O)c3ccccc3)cc2[nH]1
viability [1]: 109% (inactive) | viability [2]: 44.3% (inactive) | differential viability (reversal) ([4]; H69AR cells + 2 uM doxorubicin): -47.3% (inactive) | viability [4, 13]: 73.4% | viability [4, 14]: 26.1% | inhibition [5]: 42.3% (active) | inhibition [6]: 90.2% (active)

CCOC(=O)N1CCC(n2c(SCC(=O)NCc3ccco3)nc3ccsc3c2=O)CC1
viability [1]: 81% (inactive) | viability [2]: 88.3% (inactive) | viability [3]: 78.5% (inactive) | inhibition [5]: -3.55% (inactive) | inhibition [6]: 2.67% (inactive)

CCOC(=O)c1[nH]c(CSc2nnc(-c3ccc(OC)cc3)o2)c(C(=O)OCC)c1C
viability [1]: 56% (inactive) | viability [2]: 72.3% (inactive) | differential viability (reversal) ([4]; H69AR cells + 2 uM doxorubicin): 0.61% (inactive) | viability [4, 13]: 37.4% | viability [4, 14]: 38% | inhibition [5]: -3.24% (inactive) | inhibition [6]: -4.36% (inactive)

COc1ccc2c(c1OC)C(=O)O[C@@H]2[C@H]1c2c(cc3c(c2OC)OCO3)CCN1C
viability [1]: 98% (inactive) | viability [2]: 80.8% (inactive) | differential viability (reversal) ([4]; H69AR cells + 2 uM doxorubicin): -52.2% (inactive) | viability [4, 13]: 84.1% | viability [4, 14]: 31.9% | inhibition [5]: -6.36% (inactive) | inhibition [6]: -3.5% (inactive)

O=C(CSCc1cccs1)N1CCCC1
viability [1]: 115% (inactive) | viability [2]: 93.6% (inactive) | viability [3]: 104% (inactive) | differential viability (reversal) ([4]; H69AR cells + 2 uM doxorubicin): 13.8% (inactive) | viability [4, 13]: 90.6% | viability [4, 14]: 104% | inhibition [5]: -0.91% (inactive) | inhibition [6]: 5.41% (inactive)

COc1ccccc1C1N(c2ccc(F)cc2)C(=O)C2CCCN21 (stereo unspecified)
viability [1]: 102% (inactive) | viability [2]: 111% (inactive) | viability [3]: 108% (inactive) | differential viability (reversal) ([4]; H69AR cells + 2 uM doxorubicin): 17.8% (inactive) | viability [4, 13]: 90.1% | viability [4, 14]: 108% | inhibition [5]: -5.07% (inactive) | inhibition [6]: -1.27% (inactive)

OCCN1CCN(CCCN2c3ccccc3Sc3ccc(C(F)(F)F)cc32)CC1
viability [1]: 3% (active) | viability [2]: 2.4% (active) | differential viability (reversal) ([4]; H69AR cells + 2 uM doxorubicin): -2.74% (inactive) | viability [4, 13]: 3.77% | viability [4, 14]: 1.03%

c1ccc(-c2nc3ccccc3nc2-c2ccccn2)nc1
viability [1]: 89% (inactive) | viability [2]: 107% (inactive) | viability [3]: 89.5% (inactive) | differential viability (reversal) ([4]; H69AR cells + 2 uM doxorubicin): -9.55% (inactive) | viability [4, 13]: 99.1% | viability [4, 14]: 89.5% | inhibition [5]: -1.17% (inactive) | inhibition [6]: 0.98% (inactive)

Reference: PubChem BioAssay
